Records with an inconclusive call do not appear. Active and inactive are the calls of the source. Calls follow the shape of the dose curve; as a rule, active = well fitted cell-killing curve with a large enough effect; inconclusive = small, poorly fitted or top-dose-only effect, or effect the other way; inactive = no such curve, though single readings can be large or run the other way.
Legend:
[1] = Quantitative High-Throughput drug screen in 47 multiple myeloma cell lines against the NCATS MIPE library collection: KMS34_JCRB cell viability assay (AID 1918985); details: KMS34 myeloma viability, CellTiter-Glo ATP luminescence, 48 h; series mostly up to 45.8 µM; also: nearly all actives have a fitted effect of over 40% in size
Summary of the method: (§1)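 Plated at 500 cells per well, myeloma lines received MIPE 4.0 compounds by pin tool. Following 48 h culture at 37 °C, CellTiter-Glo luminescence gave viability relative to DMSO and media-only controls.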

[2] = Quantitative High-Throughput drug screen in 47 multiple myeloma cell lines against the NCATS MIPE library collection: OCIMY7_PLB cell viability assay (AID 1918987); details: OCI-MY7 myeloma viability, CellTiter-Glo ATP, 48 h; series mostly up to 45.8 µM; also: nearly all actives have a fitted effect of over 65% in size
Summary of the method: as §1

[3] = Quantitative High-Throughput drug screen in 47 multiple myeloma cell lines against the NCATS MIPE library collection: SKMM1_PLB cell viability assay (AID 1919863); details: SKMM1 myeloma viability, CellTiter-Glo ATP, 48 h; viability: hits give low values; also: nearly all actives have a fitted effect of over 35% in size
Summary of the method: as §1

[4] = Quantitative High-Throughput drug screen in 47 multiple myeloma cell lines against the NCATS MIPE library collection: U266_ATCC cell viability assay (AID 1919864); details: U266 myeloma viability, CellTiter-Glo ATP luminescence, 48 h; series mostly up to 45.8 µM; also: nearly all actives have a fitted effect of over 35% in size
Summary of the method: as §1

[5] = Quantitative High-Throughput drug screen in 47 multiple myeloma cell lines against the NCATS MIPE library collection: XG6_PLB cell viability assay (AID 1919865); details: XG6 myeloma viability, CellTiter-Glo ATP luminescence, 48 h; series mostly up to 45.8 µM; also: nearly all actives have a fitted effect of over 40% in size
Summary of the method: as §1

[6] = Quantitative High-Throughput drug screen in 47 multiple myeloma cell lines against the NCATS MIPE library collection: XG1_PLB cell viability assay (AID 1919866); details: CellTiter-Glo ATP, 48 h; series mostly up to 45.8 µM; also: nearly all actives have a fitted effect of over 35% in size
Summary of the method: as §1

[7] = Quantitative High-Throughput drug screen in 47 multiple myeloma cell lines against the NCATS MIPE library collection: VP6_DJ cell viability assay (AID 1919867); details: ATP luminescence, 48 h; series mostly up to 45.8 µM; also: nearly all actives have a fitted effect of over 40% in size
Summary of the method: as §1

[8] = Quantitative High-Throughput drug screen in 47 multiple myeloma cell lines against the NCATS MIPE library collection: UTMC2_PLB cell viability assay (AID 1919868); details: CellTiter-Glo ATP luminescence, 48 h; viability (% of DMSO control): at 45.8 µM (top of the series) unless noted; also: nearly all actives have a fitted effect of over 55% in size
Summary of the method: as §1

[9] = Quantitative High-Throughput drug screen in 47 multiple myeloma cell lines against the NCATS MIPE library collection: OCIMY5_PLB cell viability assay (AID 1918988); details: OCI-MY5 myeloma viability, ATP luminescence, 48 h; series mostly up to 45.8 µM; also: nearly all actives have a fitted effect of over 65% in size
Summary of the method: as §1

[10] = Quantitative High-Throughput drug screen in 47 multiple myeloma cell lines against the NCATS MIPE library collection: OPM1_PLB cell viability assay (AID 1918989); details: CellTiter-Glo, 48 h; series mostly up to 45.8 µM; also: nearly all actives have a fitted effect of over 40% in size
Summary of the method: as §1

Measured: Potency
Potency is read from the fitted curve at half-maximal effect.

CC[C@@]1(O)C(=O)OCc2c1cc1n(c2=O)Cc2cc3cc(O)ccc3nc2-1
active: [1] 1.18 µM | [2] 0.0105 µM | [3] 1.32 µM | [4] 2.96 µM | [5] 0.0132 µM | [6] 0.0662 µM | [7] 0.418 µM | [8] 0.0372 µM

N#CCNC(=O)c1ccc(-c2ccnc(Nc3ccc(N4CCOCC4)cc3)n2)cc1
active: [1] 4.69 µM | [2] 5.26 µM | [9] 13.2 µM | [4] 18.7 µM | [5] 2.64 µM | [6] 5.26 µM | [7] 3.72 µM

Cc1cc(CN2CCN(c3c(Br)cnc4nc(-c5ccc(N6CCN(C)CC6)cc5)[nH]c34)CC2)no1
active: [1] 5.9 µM | [2] 1.05 µM | [9] 7.43 µM | [4] 16.6 µM | [5] 2.35 µM | [6] 2.09 µM | [7] 3.32 µM | [8] 10.5 µM

COc1ccc(C(=O)CC2(O)C(=O)Nc3c(Cl)ccc(Cl)c32)cc1 (stereo unspecified)
active: [1] 2.96 µM | [2] 0.526 µM | [10] 9.35 µM | [3] 1.18 µM | [5] 0.833 µM | [6] 0.833 µM | [7] 2.96 µM

O=C(NC1CCNCC1)c1[nH]ncc1NC(=O)c1c(Cl)cccc1Cl
active: [1] 0.418 µM | [2] 3.72 µM | [10] 1.87 µM | [4] 0.187 µM | [5] 0.469 µM | [6] 0.833 µM | [7] 0.59 µM

CC1=C(CO)C(=O)O[C@@H]([C@@H](C)[C@H]2CC[C@H]3[C@@H]4C[C@H]5O[C@]56[C@@H](O)C=CC(=O)[C@]6(C)[C@@H]4CC[C@]23C)C1
active: [1] 0.118 µM | [2] 0.105 µM | [10] 0.132 µM | [3] 0.296 µM | [4] 0.264 µM | [5] 0.469 µM | [6] 0.209 µM | [7] 0.166 µM | [8] 0.296 µM

CN1CCN(c2ccc3nc(-c4c(N)c5c(F)cccc5[nH]c4=O)[nH]c3c2)CC1
active: [1] 16.6 µM | [2] 3.32 µM | [10] 3.72 µM | [4] 13.2 µM | [5] 2.09 µM | [6] 3.32 µM | [7] 2.35 µM | [8] 5.9 µM

Nc1ccccc1NC(=O)c1ccc(CNC(=O)OCc2cccnc2)cc1
active: [1] 0.935 µM | [2] 1.66 µM | [3] 1.32 µM | [4] 5.9 µM | [5] 2.35 µM | [6] 1.66 µM | [7] 0.743 µM

Cc1[nH]nc2ccc(-c3cncc(OC[C@@H](N)Cc4ccccc4)c3)cc12
active: [1] 4.69 µM | [2] 0.0332 µM | [10] 2.35 µM | [3] 8.33 µM | [4] 0.059 µM | [6] 0.59 µM | [7] 0.833 µM | [8] 0.59 µM

CC(C)c1cc(-c2n[nH]c(=O)n2-c2ccc3c(ccn3C)c2)c(O)cc1O
active: [1] 0.0264 µM | [2] 0.0118 µM | [3] 0.0743 µM | [4] 0.0372 µM | [5] 0.059 µM | [6] 0.0296 µM | [7] 0.0209 µM | [8] 0.0526 µM

CC(C)c1cnn2c(NCc3ccccc3)cc(N[C@@H](CO)[C@H](O)CO)nc12
active: [1] 0.662 µM | [2] 0.235 µM | [3] 0.372 µM | [4] 0.296 µM | [5] 0.235 µM | [6] 0.264 µM | [7] 0.187 µM | [8] 0.209 µM

CC(C)c1nn(-c2c(Cl)cccc2Cl)c2nc(Cc3ccc(OCCO)cc3)[nH]c(=O)c12
active: [1] 0.118 µM | [2] 0.0743 µM | [10] 0.132 µM | [3] 0.332 µM | [4] 0.209 µM | [5] 0.0833 µM | [6] 0.187 µM | [7] 0.0372 µM

CCCCOc1c(C(=O)c2c(F)cc(C)cc2F)cnc2n[nH]cc12
active: [1] 2.35 µM | [2] 4.18 µM | [10] 11.8 µM | [4] 13.2 µM | [5] 2.35 µM | [6] 2.96 µM | [7] 3.32 µM | [8] 3.32 µM

CN1CCN(Cc2ccc(NC(=O)Nc3ccc(Oc4cc(NC(=O)C5CC5)ncn4)cc3)cc2C(F)(F)F)CC1
active: [1] 0.332 µM | [2] 0.526 µM | [10] 0.166 µM | [3] 0.332 µM | [4] 0.418 µM | [5] 0.148 µM | [6] 0.187 µM | [7] 0.0935 µM

Cn1c(=O)n(-c2ccc(C(C)(C)C#N)cc2)c2c3cc(-c4cnc5ccccc5c4)ccc3ncc21
active: [1] 0.0132 µM | [2] 1.48 µM | [3] 0.0332 µM | [4] 4.18 µM

COc1cccc2nc(-c3cccs3)nc(NN3C(=O)C=C(C)C3=O)c12
active: [1] 0.0296 µM | [2] 0.0264 µM | [10] 0.0833 µM | [3] 1.05 µM | [4] 0.118 µM | [5] 0.0833 µM | [6] 0.0264 µM | [7] 0.0372 µM
